4 compounds from PubChem BioAssay (EPA / NIEHS) can be followed below.

Read-out in assay [1]: Matrix Metallopeptidase 9 (MMP9), MMP9 (gene 4318)
Nature of the assay: BSK_KF3CT_MMP9: BioMAP Diversity Plus: KF3CT Assay for Matrix Metallopeptidase 9 (MMP9) Biomarker Activity (AID 2283074).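 As to AC50: MMP9 protein level quantified by ELISA in the co-culture.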 The settings on record: primary human keratinocytes with fibroblasts; actives raise or lower the signal. Put shortly:
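Keratinocyte plus foreskin fibroblast human primary skin co-culture was dosed with chemical and MMP-9 was quantified by ELISA 24 h later. Bidirectional curve fitting used DMSO as negative control and activity baseline.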

Read-out in assay [2]: urokinase plasminogen activator (uPA), PLAU (gene 5328)
Kind of assay: BSK_KF3CT_uPA: BioMAP Diversity Plus: KF3CT Assay for urokinase plasminogen activator (uPA) Biomarker Activity (AID 2283075). As to conditions: primary human keratinocytes with fibroblasts; actives raise or lower the signal. The method in brief:
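Human keratinocyte plus foreskin fibroblast primary co-culture exposed to chemical for 24 h. uPA levels were quantified by ELISA, and activity was fitted bidirectionally against a DMSO negative-control baseline.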

Read-out in assay [3]: CD40, CD40 (gene 958)
Kind of assay: BSK_LPS_CD40: BioMAP Diversity Plus: LPS Assay for CD40 Biomarker Activity (AID 2283076). The settings on record: primary human HUVEC with PBMC; actives raise or lower the signal. Put shortly: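 Using a multiplexed primary human co-culture (umbilical vein endothelium plus PBMC), CD40 was read by ELISA 24 h after dosing, with cytotoxicity tracked by sulforhodamine B staining of parallel cultures and activity fitted bidirectionally versus DMSO.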

Read-out in assay [4]: E-selectin (Homo sapiens) (UniProt P16581)
Nature of the assay: BSK_LPS_Eselectin: BioMAP Diversity Plus: LPS Assay for Eselectin Biomarker Activity (AID 2283077). The settings on record: primary human HUVEC with PBMC; actives raise or lower the signal. Put shortly: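 Dose chemical onto LPS-driven HUVEC/PBMC co-culture; after 24 h, run ELISA for E-selectin; fit up- and down-going responses relative to DMSO control.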

Read-out in assay [5]: Interleukin-8 (IL8), CXCL8 (gene 3576)
Kind of assay: BSK_LPS_IL8: BioMAP Diversity Plus: LPS Assay for Interleukin-8 (IL8) Biomarker Activity (AID 2283078). As to conditions: primary human HUVEC with PBMC; actives raise or lower the signal. Put shortly:
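In this LPS system, chemical-treated human umbilical vein endothelium/PBMC co-cultures were harvested at 24 h for IL-8 ELISA.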

The nature of assay [6]: BSK_LPS_SRB: Viability Assessment in the BioMAP Diversity Plus: LPS Assay (AID 2283079).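 Also: total protein by sulforhodamine B absorbance as a cytotoxicity measure; measured one day after compound addition; fitted in both directions against DMSO so loss or gain of signal counts.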 The settings on record: primary human HUVEC with PBMC. The method in brief: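 Cytotoxicity endpoint in human endothelial–PBMC co-culture: 24 h exposure, then SRB (0.1%) staining, 560 nm read.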
Read-out in assay [7]: Interleukin-1 alpha (IL1a), IL1A (gene 3552)
Kind of assay: BSK_LPS_IL1a: BioMAP Diversity Plus: LPS Assay for Interleukin-1 alpha (IL1a) Biomarker Activity (AID 2283080). The settings on record: primary human HUVEC with PBMC; actives raise or lower the signal. The method in brief:
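Primary human HUVEC and PBMC co-culture stimulated with LPS is dosed and harvested at 24 h. Both increases and decreases in ELISA-measured IL-1a are scored relative to DMSO.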

Read-out in assay [8]: Monocyte Chemoattractant Protein-1 (MCP1), CCL2 (gene 6347)
Nature of the assay: BSK_LPS_MCP1: BioMAP Diversity Plus: LPS Assay for Monocyte Chemoattractant Protein-1 (MCP1) Biomarker Activity (AID 2283081).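 As to AC50: secreted MCP-1 protein quantified by ELISA in culture supernatant.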 The settings on record: primary human HUVEC with PBMC; actives raise or lower the signal. Put shortly:
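Values derive from bidirectional fitting against DMSO of ELISA-measured MCP-1 in a human primary endothelial and mononuclear cell co-culture, 24 h after chemical addition under LPS activation.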

Assay [9] is described as follows: BSK_LPS_PGE2: BioMAP Diversity Plus: LPS Assay for Prostaglandin E2 (PGE2) Biomarker Activity (AID 2283082).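 As to AC50: secreted prostaglandin E2 measured by ELISA in LPS-stimulated co-culture.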 The settings on record: primary human HUVEC with PBMC; actives raise or lower the signal. Put shortly:
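LPS-activated HUVEC/PBMC co-culture; cmpd dosed, 24 h; PGE2 by ELISA; bidirectional fit vs DMSO; SRB (0.1%, TCA-fixed, 560 nm) in parallel plates for overt cytotox.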

Read-out in assay [10]: Macrophage colony-stimulating factor (MCSF), CSF1 (gene 1435)
Kind of assay: BSK_LPS_MCSF: BioMAP Diversity Plus: LPS Assay for Macrophage colony-stimulating factor (MCSF) Biomarker Activity (AID 2283083). The settings on record: primary human HUVEC with PBMC; actives raise or lower the signal. Put shortly:
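Bidirectional fit versus DMSO of ELISA-measured M-CSF in co-cultured human umbilical vein endothelial cells and PBMC, sampled 24 h after dosing.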

Read-out in assay [11]: Tissue Factor, F3 (gene 2152)
Kind of assay: BSK_LPS_TissueFactor: BioMAP Diversity Plus: LPS Assay for Tissue Factor Biomarker Activity (AID 2283084). The settings on record: primary human HUVEC with PBMC; actives raise or lower the signal. The method in brief: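 Read-out: CD142 ELISA, 24 h. System: LPS-driven human endothelial/PBMC co-culture. Analysis: up- or down-signal fitted against DMSO.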

Read-out in assay [12]: Tumor necrosis factor (Homo sapiens) (UniProt P01375)
Nature of the assay: BSK_LPS_TNFa: BioMAP Diversity Plus: LPS Assay for Tumour Necrosis Factor alpha (TNFa) Biomarker Activity (AID 2283085). The settings on record: primary human HUVEC with PBMC; actives raise or lower the signal. The method in brief:
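Read-out is ELISA of TNFa in primary human endothelial cell–PBMC co-cultures at 24 h after compound. Activity in either direction was fitted against DMSO.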

Read-out in assay [13]: Vascular cell adhesion molecule 1 (VCAM1), VCAM1 (gene 7412)
Kind of assay: BSK_LPS_VCAM1: BioMAP Diversity Plus: LPS Assay for Vascular cell adhesion molecule 1 (VCAM1) Biomarker Activity (AID 2283086). The settings on record: primary human HUVEC with PBMC; actives raise or lower the signal. Put shortly:
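HUVEC + PBMC co-culture, LPS system; compound 24 h; VCAM-1 by ELISA; bidirectional fit vs DMSO control; parallel SRB (0.1%, TCA-fixed, 560 nm) for cytotoxicity.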

Read-out in assay [14]: CD38, CD38 (gene 952)
Nature of the assay: BSK_SAg_CD38: BioMAP Diversity Plus: SAg Assay for CD38 Biomarker Activity (AID 2283087). As to conditions: primary human HUVEC with PBMC; actives raise or lower the signal. The method in brief:
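Human HUVEC plus PBMC co-culture stimulated with superantigen; CD38 measured by ELISA 24 h after chemical dosing. Fluorescence read-out, bidirectional fit against DMSO; cytotoxicity tracked in parallel by SRB and Alamar Blue.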

Read-out in assay [15]: CD40, CD40 (gene 958)
Kind of assay: BSK_SAg_CD40: BioMAP Diversity Plus: SAg Assay for CD40 Biomarker Activity (AID 2283088). The settings on record: primary human HUVEC with PBMC; actives raise or lower the signal. Put shortly:
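Endpoint derived by fitting increases or decreases versus DMSO controls. CD40 is detected by fluorescence ELISA in a human vascular co-culture of endothelium and PBMC at 24 h.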

Read-out in assay [16]: CD69, CD69 (gene 969)
Nature of the assay: BSK_SAg_CD69: BioMAP Diversity Plus: SAg Assay for CD69 Biomarker Activity (AID 2283089).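 As to AC50: cell surface CD69 protein quantified by ELISA with fluorescence detection.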 The settings on record: primary human HUVEC with PBMC; actives raise or lower the signal. Put shortly: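 Endothelial/PBMC co-culture; chemical added; 24 h incubation; CD69 ELISA with fluorescence detection; bidirectional fit vs DMSO.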

Read-out in assay [17]: Monocyte Chemoattractant Protein-1 (MCP1), CCL2 (gene 6347)
Kind of assay: BSK_SAg_MCP1: BioMAP Diversity Plus: SAg Assay for Monocyte Chemoattractant Protein-1 (MCP1) Biomarker Activity (AID 2283090). As to conditions: primary human HUVEC with PBMC; actives raise or lower the signal. Put shortly: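 MCP-1 levels in the endothelial–PBMC SAg co-culture were quantified by ELISA at 24 h post-dosing; both increases and decreases versus DMSO scored. Cytotoxicity monitored by SRB total protein in parallel cultures.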

Read-out in assay [18]: E-selectin (Homo sapiens) (UniProt P16581)
Kind of assay: BSK_SAg_Eselectin: BioMAP Diversity Plus: SAg Assay for Eselectin Biomarker Activity (AID 2283091). As to conditions: primary human HUVEC with PBMC; actives raise or lower the signal. The method in brief: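 Endpoint values derive from bidirectional fitting relative to DMSO, using ELISA-measured E-selectin in a human vascular co-culture (umbilical vein endothelium plus PBMC) sampled 24 h after dosing.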

Read-out in assay [19]: Monokine induced gamma interferon (MIG), CXCL9 (gene 4283)
Nature of the assay: BSK_SAg_MIG: BioMAP Diversity Plus: SAg Assay for Monokine induced gamma interferon (MIG) Biomarker Activity (AID 2283092). The settings on record: primary human HUVEC with PBMC; actives raise or lower the signal. Put shortly:
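Measures CXCL9 protein by ELISA in a human vascular primary-cell co-culture (umbilical vein endothelium with PBMC) 24 h after chemical addition. Activity is scored up or down from the DMSO control.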

Active and inactive are the calls of the source. The calls were made as follows: active = hit-call score of the fitted dose curve at least 0.9, where 1 is the maximum; inactive = score below 0.9.

Sequence of Tumor necrosis factor (Homo sapiens) (P01375 whole entry, looked up): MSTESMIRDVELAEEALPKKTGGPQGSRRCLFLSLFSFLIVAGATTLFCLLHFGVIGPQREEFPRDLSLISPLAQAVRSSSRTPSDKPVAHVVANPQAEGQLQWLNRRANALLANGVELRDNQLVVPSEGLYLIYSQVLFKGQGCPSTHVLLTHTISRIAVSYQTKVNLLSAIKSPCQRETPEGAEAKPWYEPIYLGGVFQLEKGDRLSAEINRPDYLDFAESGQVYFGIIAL
Sequence of E-selectin (Homo sapiens) (P16581 whole entry, looked up): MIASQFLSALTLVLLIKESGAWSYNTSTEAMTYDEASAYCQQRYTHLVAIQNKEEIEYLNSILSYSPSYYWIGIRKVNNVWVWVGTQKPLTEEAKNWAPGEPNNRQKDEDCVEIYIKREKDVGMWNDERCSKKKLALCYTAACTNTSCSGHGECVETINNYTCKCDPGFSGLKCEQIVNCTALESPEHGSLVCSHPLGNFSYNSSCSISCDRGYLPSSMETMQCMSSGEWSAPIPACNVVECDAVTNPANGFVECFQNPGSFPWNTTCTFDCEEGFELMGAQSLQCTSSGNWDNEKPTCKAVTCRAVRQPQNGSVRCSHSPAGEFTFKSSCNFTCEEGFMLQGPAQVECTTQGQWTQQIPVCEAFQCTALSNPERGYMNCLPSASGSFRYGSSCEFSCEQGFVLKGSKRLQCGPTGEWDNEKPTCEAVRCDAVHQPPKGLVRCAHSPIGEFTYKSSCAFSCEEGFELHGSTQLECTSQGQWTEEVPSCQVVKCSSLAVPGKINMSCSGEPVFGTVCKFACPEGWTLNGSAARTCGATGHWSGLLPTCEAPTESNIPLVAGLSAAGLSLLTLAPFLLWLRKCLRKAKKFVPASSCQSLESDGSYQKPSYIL

`Cc1cn([C@H]2C[C@H](N=[N+]=[N-])[C@@H](CO)O2)c(=O)[nH]c1=O`: the outcome in assay [1], in assay [2], in [3], in assay [4], in [5] and in assay [6] was inactive. Besides, the result in assay [7], in assay [8], in [9], in [10], in [11] and in assay [12] was inactive. In addition, the outcome in [13], in assay [14], in assay [15], in assay [16], in [17] and in [18] was inactive.

As for `CCN(Cc1cccnc1)C(=O)c1cccc(Cl)c1[C@]1(C)C(=O)N(Cc2ccc(OC)cc2OC)c2ccc(Cl)cc21`, the concentration at half-maximal activity (AC50) (usually the concentration giving half of the maximal activity seen) in assay [1] is 4.21 µM (active); in assay [3], 5.26 µM (active); in assay [4] it was 10.8 µM (active); in [5] it was 5.54 µM (active); in assay [6], 6.69 µM (active); in assay [7], 4.18 µM (active). For the same compound, the half-maximal activity concentration (AC50) was 8.28 µM (active) in [8]; 6.54 µM (active) in assay [10]; 12.5 µM (active) in assay [11]; 5.26 µM (active) in assay [13]; 8.35 µM (active) in assay [14]; 5.55 µM (active) in [15]. In addition, the AC50 is 7.2 µM (active) in assay [16], 5.36 µM (active) in [17] and 7.27 µM (active) in assay [18]. In addition, the result in assay [2], in assay [9] and in assay [12] was inactive.

As to `CCCCCCCCCCCC[N+](C)(C)C`, the concentration at half-maximal activity (AC50) in assay [1] is 30.7 µM (active); in [2], 34 µM (active); in [3] it was 16.9 µM (active); in assay [4], 20.3 µM (active); in assay [5] it was 20 µM (active); in assay [6], 25.7 µM (active). For the same compound, the concentration at half-maximal activity (AC50) in assay [7] is 16.6 µM (active); in assay [8], 25.5 µM (active); in assay [10] it was 26 µM (active); in assay [11], 32.4 µM (active); in assay [12] it was 31.7 µM (active); in assay [13] it was 25.7 µM (active). The AC50 in assay [14] is 17.4 µM (active); in [16], 18.1 µM (active); in [17] it was 18.4 µM (active); in [18], 32.2 µM (active); in assay [19], 29.4 µM (active). Besides, in assay [9], the outcome was inactive.

Take `Oc1ccc2ccccc2c1`: the outcome in [1], in assay [2], in assay [5], in assay [6], in assay [7] and in assay [8] was inactive. The outcome in assay [10], in assay [11], in [12], in [13], in assay [14] and in assay [15] was inactive. Further, the result in assay [16] and in [17] was inactive. Moreover, the AC50 was 22.1 µM (active) in assay [3], 16.1 µM (active) in [4], 13.2 µM (active) in [9] and 10.8 µM (active) in assay [18].
